# Activity calls are given as the source filed them. Rule as the data show it, unless noted: active = inhibition above about 80%; inactive = the rest.
# Experiments:
# [1] = growth inhibition, single agents and combos, HTB85, cell-based, BGB or cisplatin IC20 combos, synergistic combos for chromothripsis tumors (AID 1671453); settings: HTB85 osteosarcoma cells, drug combinations, stronger effect = higher value;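 also: cells exposed for 96 hours before readout; 0% = vehicle DMSO and 100% = high DMSO killing control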
# [2] = growth inhibition, single agents and combos, CRL2098, cell-based, BGB or cisplatin IC20 combos, synergistic combos for chromothripsis tumors (AID 1671454); settings: CRL2098 osteosarcoma cells, drug combinations, stronger effect = higher value;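 also: cells exposed for 96 h before readout; 0% = vehicle DMSO and 100% = killing by high DMSO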
# [3] = growth inhibition, single agents and combos, HD-MB03, cell-based, BGB or cisplatin IC20 combos, synergistic combos for chromothripsis tumors (AID 1671455; in the data active = inhibition above about 83%;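 also: 0% = vehicle DMSO and 100% = high DMSO as cytotoxic control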); settings: HD-MB03 medulloblastoma cells, stronger effect = higher value
# [4] = growth inhibition, single agents and combos, UWB1.289, cell-based, BGB or cisplatin combos, synergistic combos for chromothripsis tumors (AID 1671456); settings: UWB1.289 ovarian carcinoma cells, stronger effect = higher value;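 also: cells exposed to compound for four days; 0% = vehicle DMSO and 100% = killing by high DMSO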
# [5] = growth inhibition, single agents and combos, LFS_MB_2R, cell-based, cisplatin combos, synergistic combos for chromothripsis tumors (AID 1671457); settings: LFS_MB_2R medulloblastoma cells, stronger effect = higher value;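 also: cells exposed to compound for four days before readout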
# [6] = growth inhibition, MDA-MB-436, cell-based, BGB or cisplatin combos, synergistic combos for chromothripsis tumors (AID 1671458; call rule not given here;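 also: cells exposed for 96 hours; 0% = vehicle DMSO and 100% = killing by high DMSO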); settings: MDA-MB-436 breast carcinoma growth inhibition, drug combinations, stronger effect = higher value
# [7] = UWB1.289_BRCA1 ovarian cancer growth, cell-based, BGB or cisplatin combinations (AID 1671459); settings: UWB1.289 BRCA1 ovarian carcinoma, drug combinations, stronger effect = higher value
# [8] = drug combination toxicity in non-malignant astrocytes – cell-based, BGB or cisplatin IC20 combos, cytotoxicity control for chromothriptic childhood tumor combination screen (AID 1671460); settings: Human astrocytes, viability inhibition, drug combinations, at 0.5 µM, stronger effect = higher value;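 also: cells exposed to compounds for 96 hours before viability readout; 0% = vehicle and 100% = killing control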
# [9] = BT084 cell growth, single and combined drugs, ICGC_MB145, cisplatin and BGB IC40 combos (AID 1671461); settings: BT084 medulloblastoma cells, drug combinations, stronger effect = higher value;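 also: cells exposed to drugs for 96 hours; 0% = vehicle DMSO and 100% = high DMSO full killing control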
# [10] = RCMB18 cell growth, single agent and combined, cisplatin and BGB IC40 combos (AID 1671462); settings: RCMB18 medulloblastoma cells, stronger effect = higher value;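 also: cells exposed to compound for four days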
# [11] = CRL1545 cell growth, single agent and combined, cisplatin and BGB IC20 combos (AID 1671464); settings: CRL1545 osteosarcoma cells, stronger effect = higher value;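 also: cells exposed to compound for 96 hours before readout; 0% = vehicle DMSO and 100% = high DMSO killing control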
# [12] = measured here: combination with cisplatin, at 0.5 µM
smiles,measurement,setting,value
Cc1c(-c2cnccn2)ssc1=S,inhibition,"[1]; measured here: with BGB IC20, at 0.5 µM",-48%
same,inhibition,"[1]; measured here: with BGB IC20, at 5 µM",-29.8%
same,inhibition,"[1]; measured here: with cisplatin IC20, at 0.5 µM",-19.3%
same,inhibition,"[1]; measured here: with cisplatin IC20, at 5 µM",6.84%
same,inhibition,"[1]; single agent, at 5 µM",-28%
same,inhibition,[2]; at 0.5 µM,-91.2% (inactive)
same,inhibition,"[2]; measured here: combination with BGB at IC20, at 0.5 µM",-80.8%
same,inhibition,"[2]; measured here: combination with cisplatin at IC20, at 0.5 µM",-109%
same,inhibition,[3]; at 0.5 µM,-13% (inactive)
same,inhibition,"[3]; measured here: combo with BGB at IC20, at 0.5 µM",-1.23%
same,inhibition,"[3]; measured here: combo with cisplatin at IC20, at 0.5 µM",-23%
same,inhibition,[4]; at 0.5 µM,-15.7% (inactive)
same,inhibition,"[4]; measured here: inhibition with BGB combination, at 0.05 µM",-24.2%
same,inhibition,"[4]; measured here: inhibition with cisplatin combination, at 0.05 µM",3.36%
same,inhibition,[5]; at 0.5 µM,-15.7% (inactive)
same,inhibition,[5]; [12],-6.9%
same,inhibition,"[5]; measured here: combination with cisplatin, at 5 µM",-12.4%
same,inhibition,[6]; at 0.5 µM,-20.6% (inactive)
same,inhibition,"[6]; measured here: BGB combination, at 0.5 µM",-19.7%
same,inhibition,"[6]; measured here: BGB combination, at 5 µM",-36%
same,inhibition,"[6]; measured here: cisplatin combination, at 0.5 µM",-33%
same,inhibition,"[6]; measured here: cisplatin combination, at 5 µM",-12.1%
same,inhibition,"[7]; BGB combination, concentration series, at 5 µM",-4.42%
same,inhibition,[7]; at 0.5 µM,-14.9% (inactive)
same,inhibition,"[7]; cisplatin combination, concentration series, at 5 µM",-10.4%
same,inhibition,[8],0.12% (inactive)
same,inhibition,[8]; measured here: combo with BGB IC20,-4.93%
same,inhibition,[8]; measured here: combo with cisplatin IC20,-9.68%
same,inhibition,[9]; at 0.5 µM,-10.9% (inactive)
same,inhibition,"[9]; cisplatin combination, at 0.5 µM",-13.8%
same,inhibition,"[9]; cisplatin combination, at 5 µM",-45.9%
same,inhibition,"[9]; measured here: BGB IC40 combination 0.05 uM, at 0.05 µM",2.43%
same,inhibition,"[9]; single agent, at 5 µM",-13.6%
same,inhibition,[10]; at 0.5 µM,-21% (inactive)
same,inhibition,"[10]; cisplatin combo, at 5 µM",-46.1%
same,inhibition,"[10]; measured here: BGB IC40 combination, at 0.05 µM",-10.6%
same,inhibition,[10]; [12],-54.1%
same,inhibition,"[10]; single agent, at 5 µM",-29.2%
same,inhibition,[11]; at 0.5 µM,-60.7% (inactive)
same,inhibition,"[11]; measured here: with BGB IC20 combination, at 0.5 µM",-51%
same,inhibition,"[11]; measured here: with cisplatin IC20 combination, at 0.5 µM",-65.5%
same,inhibition,"[11]; single agent, at 0.05 µM",-3.94%
same,inhibition,"[11]; single agent, at 5 µM",-64.9%
